# Screens (PubChem)
# A3A deaminase – blocks human APOBEC3A ssDNA deamination; P31941; recombinant A3A, FAM/TAMRA ssDNA deamination fluorescence; inhibition, % at 20 µM; actives 0.41% (n = 330,000);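 active means at least 40% inhibition at 20 µM here, with at most 30% in a related deaminase screen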;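 further: plate controls were A3A with DMSO for no effect and wells lacking A3A enzyme for full effect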
# Target sequence (P31941 whole entry, looked up): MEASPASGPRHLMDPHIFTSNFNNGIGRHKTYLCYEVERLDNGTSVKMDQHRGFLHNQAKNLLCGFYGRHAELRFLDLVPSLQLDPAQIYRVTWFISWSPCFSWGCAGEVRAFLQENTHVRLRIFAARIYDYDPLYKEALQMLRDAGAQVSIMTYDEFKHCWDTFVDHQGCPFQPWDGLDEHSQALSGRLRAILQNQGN
# PolyA inhibitor – blocks polyadenylation in yeast reporter cells; S. cerevisiae SKY197-pL101 polyadenylation reporter, beta-gal luminescence; efflux-impaired pdr1/pdr3 knockout yeast; score 100 = 6 SD above DMSO; activity score, % at 12 µM; actives 0.02% (n = 300,000); AID 1875;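 active means lowest replicate activity score at least 50, where 100 means six control SD above control mean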;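 further: yeast exposed to compound for 9 h at 30 °C; higher score means more reporter readthrough which indicates perturbed polyadenylation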
# APOBEC3G inh – APOBEC3G (human) deaminase inhibition | AID 493012 | actives 0.28% (n = 330,000) | Q9HC16 | inhibition, % at 20 µM | recombinant A3G, ssDNA deamination FAM/TAMRA fluorescence;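 active means inhibition of at least 40% at 20 µM, with no more than 30% in the related APOBEC3A deaminase screen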;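 further: plate controls were DMSO wells with A3G for no effect and wells lacking A3G enzyme for full effect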
# Target sequence (Q9HC16 whole entry, looked up): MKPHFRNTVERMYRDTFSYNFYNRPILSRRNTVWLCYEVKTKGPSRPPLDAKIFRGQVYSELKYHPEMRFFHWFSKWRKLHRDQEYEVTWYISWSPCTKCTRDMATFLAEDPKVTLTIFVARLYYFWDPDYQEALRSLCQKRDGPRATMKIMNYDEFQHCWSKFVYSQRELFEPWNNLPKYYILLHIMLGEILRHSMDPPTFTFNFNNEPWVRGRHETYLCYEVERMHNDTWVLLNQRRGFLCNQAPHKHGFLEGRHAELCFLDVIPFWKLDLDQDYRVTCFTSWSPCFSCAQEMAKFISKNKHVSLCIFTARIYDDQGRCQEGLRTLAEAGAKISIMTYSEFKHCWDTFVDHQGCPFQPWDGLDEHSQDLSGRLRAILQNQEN
# NALP1 inh – NALP1 inhibition; AID 2071; actives 0.61% (n = 280,000); inhibition, % at 10 µM; S. cerevisiae NALP1/ASC/caspase-1 growth, X-gal OD620, 72 h; in the data active means inhibition mostly above about 24%, no sharp cut-off; inactive means mostly below about 32%
# APOBEC3A confirm – confirmation of human APOBEC3A DNA deaminase inhibitors; AID 493151; inhibition, % at 20 µM; recombinant A3A, ssDNA deaminase UDG fluorescence assay; shares compounds with A3A deaminase; actives 63% (n = 1,400);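 active means inhibition reaching a set limit, 80% of the first screen's cutoff, at 20 µM in any replicate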;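 further: plate controls were DMSO wells with A3A for no effect and wells lacking A3A enzyme for full effect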
# UDG A3A counter – inhibits UDG, flagging false APOBEC3A inhibitors; UDG counterscreen, FAM/TAMRA uracil oligo fluorescence; 1,000 tested, under 10 active; inhibition, % at 20 µM; shares compounds with A3A deaminase; call rule not given here
# * = called active by the depositor; . = no result given. The list is not random: actives were taken first. Their share in the collection is about 1.2%.
SMILES,A3A deaminase,PolyA inhibitor,APOBEC3G inh,NALP1 inh,APOBEC3A confirm,UDG A3A counter
COc1cccc(C(=O)NCCNC(=O)c2cnccn2)c1,-5,-9,-12,-1,.,.
CCC(C)N(C(=O)COc1ccc(Cl)c2cccnc12)C1CCS(=O)(=O)C1 (stereo not given),62*,-4,29,.,25,.
CC(C)c1nc2c(s1)CCc1onc(-c3cccc([N+](=O)[O-])c3)c1-2,-1,30,-11,.,.,.
CN(C)Cc1ccccc1Sc1cccc2ccccc12,.,4,.,25,.,.
CC1(C)Oc2ccc3ccc(=O)oc3c2C(/C=N/O)=C1Cl,67*,3,8,1,54*,-2
CCOC(=O)[C@@H]1[C@H]2COc3ccc(Br)cc3[C@H]2N2C(=O)N(c3ccc(Cl)cc3)C(=O)[C@]12C,-1,.,-4,.,.,.
Cc1cc(-c2ccccc2)nc2c(Br)c(C(=O)O)nn12,42*,-8,23,.,40*,-2
CCn1c(SC(C)C(=O)Nc2nccs2)nnc1-c1ccncc1 (stereo not given),-7,-5,-8,7,.,.
CCn1c(SCC(=O)Nc2nccs2)nnc1-c1ccc(C)cc1,-2,-10,-7,6,.,.
O=C(c1cccc(S(=O)(=O)NCc2ccc3c(c2)OCO3)c1)N1CCCC1,89*,.,-9,.,-8,0
CCCCc1nnc(NC(=O)c2cccc(S(=O)(=O)N3CCN(C)CC3)c2)s1,58*,8,21,-9,20,.
Cc1ccc(N(C)C(=O)n2cnc3ccccc32)cc1,52*,-2,-6,20,-1,-3
O=C(Nc1ccc(C(=O)OC2CCCCC2)cc1)c1ccncc1,-1,0,18,12,.,.
O=C(COC(=O)c1ccccc1)NCc1ccco1,30,13,10,-6,.,.
CCN1/C(=C2\C(=O)N(c3ccccc3)N=C2C)C=Cc2cc(C)ccc21,49*,0,18,25,21,.
COc1ccc(C2=NN(C(=O)CCC(=O)O)C(c3ccc(OC)cc3)C2)cc1 (stereo not given),-5,5,-6,13,.,.
CCC1(C)Cc2c(C#N)c(N)sc(=S)c2CO1 (stereo not given),-1,9,17,8,.,.
Cc1cc(C)[n+](C)n1CC(O)Cn1c2ccccc2c2ccccc21 (stereo not given),45*,13,11,-12,76*,2
Cc1cccc(CCN2C(N(C)C)=NC[C@@H]2C)c1,-1,.,18,.,.,.
O=C(NCCc1ccccc1)[C@@H]1CC=C[C@@H]2CCN(Cc3ccccc3)C(=O)[C@@H]21,-4,-2,-11,.,.,.
Cc1cc(C)cc(N=C2NC(=O)/C(=C/c3cccs3)S2)c1,42*,-24,13,32,26,.
COc1ccccc1CN(C)C(=O)C(c1ccccc1)c1ccccc1,1,-32,-8,2,.,.
COCCN=C1Sc2nc3cc(C)c(C)cc3cc2CN1Cc1cccs1,0,-6,0,.,.,.
O=[N+]([O-])c1ccccc1CN1CCN(Cc2ccc3ccccc3c2)CC1,-6,-9,2,25,.,.
Cc1ccc(/C=N/Nc2nc(N3CCOCC3)nc(N3CCOCC3)n2)o1,53*,24,-3,-8,33*,2
SMILES,A3A deaminase,PolyA inhibitor,APOBEC3G inh,NALP1 inh,APOBEC3A confirm,UDG A3A counter
Cc1ccc(-c2cnc3c(Cl)c(C)nn3c2)cc1,0,-23,-1,9,.,.
CC(=O)Nc1ccc(Br)c(Cl)c1,-7,5,-7,30,.,.
COc1cc2cc(CCCOC(=O)c3ccc(F)cc3)oc(=O)c2cc1OC,0,.,-1,.,.,.
Nc1ccc(N2CCCCC2)c(S(=O)(=O)Nc2ccccc2Cl)c1,6,-4,7,5,.,.
O=c1oc(/C=C/c2ccc([N+](=O)[O-])s2)nc2ccccc12,43*,-23,4,.,33*,.
N#Cc1c(SCC(=O)Nc2nc3ccc(Br)cc3s2)sc2c(O)cc(=O)[nH]c12,43*,-8,27,12,39*,-4
O=C(NCc1ccccc1Cl)c1cc(=O)[nH]c2ccccc12,52*,1,3,7,15,.
O=C(Nc1ccc(S(=O)(=O)N2CCCC2)cc1)C1CC(=O)N(c2ccccc2)C1 (stereo not given),72*,13,9,-5,28,.
CC(C)(C)N(Cc1ccccc1)C(=O)CN1C(=O)c2ccccc2S1(=O)=O,45*,.,1,.,38*,2
CCCc1n(CC(O)COCc2ccccc2)c2ccccc2[n+]1C (stereo not given),58*,8,8,-18,69*,-2
COc1ccc2[nH]c(=O)c(CN(C(=O)c3ccco3)C(C)C)cc2c1,56*,-3,26,.,61*,6
Cc1nn(CC(=O)Nc2ccc3c(c2)nc2n3CCN(C3CCCCC3)C2)c(=O)c2ccccc12,8,-3,23,10,.,.
COc1ccc(N2CCN(C(=O)Cc3ccc(S(=O)(=O)N4CCOCC4)s3)CC2)cc1,49*,-1,10,-5,25,.
CCN(CC)CC(O)Cn1c2ccccc2c2ccccc21 (stereo not given),3,7,-1,-2,.,.
O=C(NCC1COc2ccccc2O1)c1cc(S(=O)(=O)N2CCOCC2)c(Cl)cc1Cl (stereo not given),42*,.,4,.,1,.
COc1ccc(N2CC(C(=O)NCc3ccco3)CC2=O)cc1 (stereo not given),41*,13,-1,-4,46*,4
CCN1C(=NCCOC)N[C@@H](c2cccc(F)c2)C(C(=O)OC)=C1C,59*,-5,16,15,71*,-3
COCCn1c(N)c(N(Cc2ccccc2)C(=O)C2=COCCO2)c(=O)[nH]c1=O,49*,-5,18,5,21,.
O=C(Nc1cc2c(cc1Br)OCCCO2)c1cccnc1,-2,12,-2,12,.,.
O=C(Nc1cc2c(cc1Br)OCCCO2)c1ccccc1,55*,-2,2,31,1,.
CC(C)(C)NC(=O)/C(=C\c1ccco1)NC(=O)c1ccco1,-2,16,-5,16,.,.
COc1ccc(-c2c(-c3cc(OC)cc(OC)c3)n(C)c3ccc(-c4ccc(N(C)C)nc4)cc23)cc1,-5,.,-8,.,.,.
O=[N+]([O-])c1ccc(N2CCN(c3ccccc3Cl)CC2)cn1,1,17,-4,2,.,.
Nc1nonc1-n1nnc(C(=O)N/N=C/c2ccc(Cl)cc2Cl)c1CN1CCOCC1,-1,-4,0,-8,.,.
Nc1ccc2nc(SCC(=O)Nc3ccc(N4CCOCC4)c(Cl)c3)sc2c1,41*,6,13,11,55*,-2
CC(=O)c1ccc(NC(=O)CCNS(=O)(=O)c2ccccc2F)cc1,-1,5,-3,6,.,.
CCN(CC)S(=O)(=O)c1ccc(C(C)NC(=O)C2CCCN2C(=O)c2cccs2)cc1 (stereo not given),25,.,-2,.,.,.
CC#CC(=O)NCC1(N(C)Cc2ccccc2)Cc2ccccc2C1,0,-7,-1,-23,.,.
